High-throughput results deposited in PubChem by National Center for Advancing Translational Sciences (NCATS).
Cycloheximide cs = counter-screen hit for Shiga toxin inhibitors, cycloheximide; hit rate 12% among 300,000; cell reporter, cycloheximide protein synthesis inhibition counterscreen; max response, %; in the data active means max response mostly above about 13%, no sharp cut-off; inactive means mostly below about 14%; further: read at 38.3 µM for the half of the compounds with a filed dose; 0% is about no effect
NS1 inh = blocks influenza NS1 protein function. Potency, µM (doses to about 46.1 µM), without a hit: at the top dose activity, positive = more growth. hit rate 0.4% among 270,000; calls by dose curve; further: potency means the concentration at half of the fitted maximal effect; actives are rising curves; nearly all actives have a fitted effect of over 50% in size
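A cell-based growth assay was used: compounds that relieve NS1-induced slow growth of budding yeast raise OD600. Assay medium was yeast nitrogen base with ammonium sulphate and -URA supplement, pH 6.0, with 2% galactose.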
SARS PLP yeast = inhibitors of SARS-CoV papain-like protease in yeast; S. cerevisiae expressing SARS-CoV PLpro, growth rescue; Potency, µM (highest dose often 32.9 µM), without a hit: top-dose activity, positive = growth rescue, usual class: activators; hit rate 0.19% among 330,000; AID 485353; calls by dose curve; further: potency means the concentration at half of the fitted maximal effect; 0% is about no effect; nearly all actives have a fitted effect of over 55% in size
Pf growth 96h = P. falciparum growth inhibition at 96 hour, primary screen for plastid delayed-death inhibitors; P. falciparum luciferase reporter growth, 96 h; Potency, µM (top dose mostly 28.7 µM), for inactives: top-dose activity change, negative = inhibition, actives largely listed as inhibitors; hit rate 6.9% among 320,000; AID 504834; further: potency means the concentration at half of the fitted maximal effect; on the % scale 0 is the no-effect control and ±100 the full control effect
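P. falciparum expressing integrated firefly luciferase grown in erythrocytes (2% hematocrit, 0.05% parasitemia final) with compounds for 96 hours at 37 C, 5% CO2. Growth inhibition read as loss of luminescence after adding luciferase detection reagent.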
Shiga toxin inh = inhibitors of Shiga toxin in Vero cells | AID 2315 | inhibition, % at 38.7 µM | hit rate 9.2% among 290,000 | Vero cells, Shiga toxin protein synthesis inhibition reporter; in the data active means inhibition mostly above about 28%, no sharp cut-off; inactive means mostly below about 43%; further: 0% is about no effect
Pf growth 48h = inhibits P. falciparum growth in the first generation, 48 h | AID 504832 | hit rate 5.9% among 310,000 | P. falciparum luciferase growth in erythrocytes, 48 h | Potency, µM (series often up to 28.7 µM), without a hit: top-dose activity change, negative = inhibition, most hits filed as inhibitors; further: potency means the concentration at half of the fitted maximal effect; on the % scale 0 is the no-effect control and ±100 the full control effect
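Growth was read as firefly luciferase luminescence after a 48 h, 37 C, 5% CO2 exposure of compounds to reporter-bearing P. falciparum cultures (0.1% parasitemia, 2% hematocrit final) in Albumax-supplemented RPMI 1640.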
Active calls of the source: *; ? = inconclusive; nt = not tested or not shown; [ ] = another dose, or the depositor's remark. Hits are enriched below; roughly 21% of the tested compounds scored in any of these assays. Unless noted, the call rests on the fitted dose curve; in most records, active means well fitted inhibition curve with a large enough effect; inconclusive means small, poorly fitted or top-dose-only effect, or another doubt; inactive means no such curve, though single readings can be large or run the other way.

SMILES	Cycloheximide cs	NS1 inh	SARS PLP yeast	Pf growth 96h	Shiga toxin inh	Pf growth 48h
C/C(CCN1CCCCc2nc(C)c(C)cc21)=N\O[C@H](C)c1cn([C@H](CO)Cc2ccccc2)nn1	-2	-23%	-6%	?	-19	?
O=[N+]([O-])c1cccc(-n2cc3ccc([N+](=O)[O-])cc3n2)c1	nt	nt	-3%	97%	nt	120%
c1ccc2c(NC3=NCCCCS3)cccc2c1	-4	4%	14%	-22%	22	7%
CC(C)NC(=O)/C(=C/c1cn(-c2ccccc2)nc1-c1cccc([N+](=O)[O-])c1)NC(=O)c1ccccc1	-7	18%	5%	-19%	-15	10%
Cn1c(Cn2c(=O)sc3ccccc32)nnc1SCc1ccccc1F	-5	-8%	5%	12µM*	-10	nt
Cc1ccc(C(=O)N2CCN3C(=O)c4ccccc4C23c2ccccc2)cc1 (stereo not given)	-5	-6%	1%	?	-9	?
COc1cccc(/C=N/Nc2snc(SC)c2C#N)c1O	72*	-18%	-11%	0%	69*	148%
CSc1nc(Cc2ccc(Cl)cc2)nc2ccccc12	-5	-19%	-16%	-3%	19	41%
COCC(=O)Nc1nnc(-c2cccs2)s1	35	-54%	0%	-2%[5.75 µM]	50	37%
O=C(/C=C/c1ccco1)NC(=S)Nc1ccccc1O	19*	0%	9%	23%	92*	91%
COCCCn1c(SCC(=O)NNC(=O)c2cccc(O)c2)nnc1-c1ccncc1	1	5%	0%	39%	-19	30%
COc1ccc2nc(N3CCCC(C(=O)NCCCN4C(C)CCCC4C)C3)sc2c1 (stereo not given)	20*	-1%	5%	21%	40	22%
CCOc1ccc(C2=NNC(c3cccs3)=Nc3ccc(OC)cc32)cc1OCC	27*	23%	5%	-15%	52*	12µM*
COc1cc2c(cc1O)[C@@H]1Cc3ccc(OC)c(O)c3CN1CC2	nt	nt	nt	6.6µM*	nt	12µM*
CC(=O)NC(CC(=O)OCC(=O)N1CCN(S(=O)(=O)c2ccc(C)cc2C)CC1)c1ccccc1 (stereo not given)	nt	nt	2%	-18%	nt	?
O=c1[nH]c(C2CCCN(S(=O)(=O)Cc3ccccc3)C2)nc2c1nnn2Cc1cccc(Cl)c1 (stereo not given)	0	2%	2%	10%	23	12µM*
Cc1cc(NC(=O)c2cccc(F)c2)no1	26*	-9%	4%	169%	27	30%
COc1ccc(-c2[nH]ncc2CN(C)C(C)c2cccs2)c(F)c1 (stereo not given)	-2	2%	-1%	12µM*	-8	-21%
CC12CCC=CC1C(c1cccc([N+](=O)[O-])c1)N(Cc1ccccc1)C2=O (stereo not given)	7	nt	nt	nt	16	nt
c1ccc(-c2nc3nc4ccccc4nc3n2CC2CCCO2)cc1 (stereo not given)	30*	1%	0%	-13%	30	15%
CCn1c(C)cc(/C=C2/NC(=O)N(c3ccccc3)C2=O)c1C	43*	13%	-2%	37%	97*	?
O=C(NCCC1=CCCCC1)c1cc2ccccc2oc1=O	19*	-4%	0%	39%	67*	26%
CCOC(=O)/C(O)=C(\C#N)c1nc2ccccc2[nH]1	11	nt	0%	0%	-4	15%
Cc1cc(C)c(C#N)c(SCC(=O)N2CCCCC2)n1	-2	-45%	-4%	nt	-2	3%
O=C(NCc1ccco1)C1CCN(C(=O)c2cc3sccc3n2Cc2ccc(F)cc2)CC1	7	?	-2%	6%	6	1.9µM*
SMILES	Cycloheximide cs	NS1 inh	SARS PLP yeast	Pf growth 96h	Shiga toxin inh	Pf growth 48h
Cc1nc2ccccc2c(=O)n1-c1ccc(Br)cn1	27*	-2%	0%	77%	55*	112%
CCc1cc(-c2n[nH]c(C)c2-c2ccccc2Cl)c(O)cc1OC	32*	0%	-11%	-14%	80*	?
CN1CCN(C(c2ccc(F)cc2)c2nnnn2Cc2cccs2)CC1 (stereo not given)	-6	-8%	-8%	-3%	-8	0%
CCS(=O)(=O)Nc1ccc2[nH]c(=O)[nH]c2c1	0	nt	-1%	27%	-3	13%
COc1ccccc1C(=O)Nc1c(C)cc(Br)cc1C	11	-40%	0%	?	18	-8%
O=C1CN(C(=S)NC(=O)c2ccc(-c3ccccc3)cc2)CCN1	15*	-1%	0%	20%	62	20%
CC(NC(=O)C1CCC1)c1ccccc1 (stereo not given)	-3	13%	2%	nt	5	-8%
Cc1nc2ccccc2cc1C(=O)N/N=C/c1cccs1	-3	5%	-13%	19%	-8	2%
